We go through 40 compounds from PubChem BioAssay (NCATS).

Molecules are shown by their SMILES. Results filed as inconclusive are left out. A number with no mark means an inactive call. Active and inactive are the calls of the source. Calls follow the shape of the dose curve; as a rule, active = well fitted cell-killing curve with a large enough effect; inconclusive = small, poorly fitted or top-dose-only effect; inactive = no such curve, though single readings can be large or run the other way.
Potency is read from the fitted curve at half-maximal effect.

This experiment is described as follows: Quantitative High-Throughput drug screen in 47 multiple myeloma cell lines against the NCATS MIPE library collection: NCIH929_DSMZ cell viability assay (AID 1918978). Also: nearly all actives have a fitted effect of over 35% in size. Particulars: NCI-H929 myeloma viability, CellTiter-Glo ATP, 48 h; series mostly up to 45.8 µM; viability, % of control: at the top concentration. The text has this:
PI: Beverly A. Mock Ph.D.
Laboratory of Cancer Biology and Genetics,
Center for Cancer Research, National Cancer Institute,
National Institute of Health, Bethesda, Maryland
Drug resistance and disease progression are common in multiple myeloma (MM) patients, underscoring the need for new therapeutic combinations. […] We hypothesized that effective combinations would reduce MYC expression and enhance p16 activity. […] These preclinical data identify potentially useful drug combinations for evaluation in drug-resistant MM and reveal potential mechanisms of combined drug sensitivity.
Described herein is the primary MIPE qHTS used to cherrypick compounds. Validated compounds were then further tested for potential synergistic activiy.
[1] Peat TJ, Gaikwad SM, Dubois W, Gyabaah-Kessie N, Zhang S, Gorjifard S, Phyo Z, Andres M, Hughitt VK, Simpson RM, Miller MA, Girvin AT, Taylor A, Williams D, D'Antonio N, Zhang Y, Rajagopalan A, Flietner E, Wilson K, Zhang X, Shinn P, Klumpp-Thomas C, McKnight C, Itkin Z, Chen L, Kazandijian D, Zhang J, Michalowski AM, Simmons JK, Keats J, Thomas CJ, Mock BA. Drug combinations identified by high-throughput screening promote cell cycle transition and upregulate Smad pathways in myeloma. Cancer Lett. 2023 Aug 1;568:216284. doi: 10.1016/j.canlet.2023.216284. Epub 2023 Jun 24. PMID: 37356470; PMCID: PMC10408729.
SEQUENCE No. (e.g., 1, 2, 3, etc.); […] (e.g., Cells, Incubation, Reagent, etc.); VALUE and DESCRIPTION.
1; Cells; 5 uL; white, solid bottom 1536-well Greiner assay plate.
2; Compounds; 23 nL; Kalypsis pin tool (Wako USA) equipped with a 1536-well pin head to transfer to the assay plates.
3; Incubation; 48 hours; 37C incubation.
4; Reagent;5uL; CellTiter Glo (Promega).
5; Detector; 425V; Luminescence; Viewlux PerkinElmer.
NOTES (numbers refer to Sequence numbers above)
1. The cell-based screening methods employed in this study were like those previously published. Briefly, the corresponding myeloma cell lines were screened in 1,536-well plates with 500 cells, 5-uL per well for inhibition of cell viability (assessed by measuring ATP levels with CellTiterGlo).
2. NCATS MIPE 4.0 library of approved and investigational drugs were added using the Kalypsis pin tool. Wells treated with DMSO only for 100% viability and media only for 0% viability were used as controls.
3. The assay plates were covered and incubated for 48 hours in a 37C, 5% CO2 incubator with controlled humidity.
4. After 48 hours, CellTilter-GloTM luminescent substrate mix (Promega) reagent was added to the assay plate and plates we incubated for 5 min at room temperature.
5. Signal was measured as median relative luminescence units on a ViewLux (PerkinElmer) multiplate reader.
[1] Heske CM, Davis MI, Baumgart JT, Wilson K, Gormally MV, Chen L, Zhang X, Ceribelli M, Duveau DY, Guha R, Ferrer M, Arnaldez FI, Ji J, Tran HL, Zhang Y, Mendoza A, Helman LJ, Thomas CJ. Matrix Screen Identifies Synergistic Combination of PARP Inhibitors and Nicotinamide Phosphoribosyltransferase (NAMPT) Inhibitors in Ewing Sarcoma. Clin Cancer Res. 2017 Dec 1;23(23):7301-7311. doi: 10.1158/1078-0432.CCR-17-1121. Epub 2017 Sep 12. PMID: 28899971; PMCID: PMC6636827.
On to `C#CCN(C)CC1=Cc2ccccc2Oc2ccccc21`, for which the “viability, % of control” value is 81.9%.

Take `Cc1cn([C@@H]2C[C@@H](O)[C@H](CO)O2)c(=O)[nH]c1=O`: the “viability, % of control” value is 113%.

Take `Cc1cccc(-c2[nH]c(C(C)(C)C)nc2-c2ccc3c(c2)OCO3)n1`: the Potency was 6.62 µM (active).

Regarding `O=C(C=Cc1ccc(O)cc1)c1ccc(O)cc1O`, the Potency is 16.6 µM (active).

In the case of `CC(C)(F)C[C@H](N[C@@H](c1ccc(-c2ccc(S(C)(=O)=O)cc2)cc1)C(F)(F)F)C(=O)NC1(C#N)CC1`, the “viability, % of control” value is 107%.

Take `O=C(Nc1ncc(SCCN2CCCC2)s1)[C@]1(c2ccc(S(=O)(=O)C3CC3)cc2)C[C@@H]1C1CCCCC1`: the Potency was 20.9 µM (active).

As for `CN(C)CCOc1ccc(C(=C(CCCl)c2ccccc2)c2ccccc2)cc1`, the “viability, % of control” value is 115%.

Consider `FC(F)(F)c1ccc(C=Cc2nc(COc3ccc(CCCCn4ccnn4)cc3)co2)cc1`, for which the Potency was 0.0235 µM (active).

With `Cc1ccccc1-n1c(Cn2nc(-c3cccc(O)c3)c3c(N)ncnc32)nc2cccc(C)c2c1=O`, the Potency was 14.8 µM (active).

In the case of `CN(C)S(=O)(=O)c1ccc2c(c1)C(=Cc1cc3c([nH]1)CCCC3)C(=O)N2`, the Potency is 18.7 µM (active).

As to `O=C(Nc1ccccc1)Nc1ccc(-c2ccc(C(=O)[C@H]3CCC[C@H]3C(=O)O)cc2)cc1`, the “viability, % of control” value is 117%.

Take `Cc1ccc(S(=O)(=O)Nc2nc3ccccc3nc2Nc2ccc3nsnc3c2)cc1`: the Potency was 7.24 µM (active).

For `CC(C)C[C@@H](C(=O)N[C@H](C(=O)OC1CCCC1)c1ccccc1)[C@H](O)C(=O)NO`, the Potency is 18.7 µM (active).

Regarding `CNC1CCC(N(Cc2cccc(-c3ccncc3)c2)C(=O)c2sc3ccccc3c2Cl)CC1` (stereo not given), the Potency is 10.5 µM (active).

As for `NC[C@H]1O[C@H](O[C@@H]2[C@@H](O)[C@@H](O[C@H]3O[C@H](CO)[C@@H](O)[C@H](N)[C@@H]3O)[C@H](N)C[C@@H]2N)[C@H](O)[C@@H](O)[C@H]1O`, the “viability, % of control” value is 94%.

Consider `CNC(=O)c1cc(COc2nnc(Nc3ccc(Cl)cc3)c3ccoc23)ccn1`, for which the “viability, % of control” value was 102%.

With `O=C(CO)N1CCC(c2[nH]nc(-c3ccc(Cl)cc3)c2-c2ccncn2)CC1`, the “viability, % of control” value was 103%.

`CCC(=O)OCC(=O)[C@@]1(OC(=O)CC)[C@@H](C)C[C@@H]2[C@H]3CCC4=CC(=O)C=C[C@]4(C)[C@@]3(F)[C@@H](O)C[C@@]21C`: the “viability, % of control” value was 92.4%.

For the compound `O=C(Nc1cccc(Cl)c1)Nc1ncc(CCNc2ncnc3ccsc23)s1`, the Potency is 7.43 µM (active).

`COc1ccc(C=CC(=O)Nc2ccccc2C(=O)O)cc1OC`: the “viability, % of control” value was 97.5%.

For the compound `CCC(=C(CC)c1ccc(O)cc1)c1ccc(O)cc1`, the Potency is 16.6 µM (active).

Take `CC(=O)NCCC(=O)N[C@@H](CCC(N)=O)C(=O)N[C@@H](CO)C(=O)N[C@@H](CCC(N)=O)C(=O)N[C@@H](CCC(N)=O)C(=O)N[C@H](C(=O)N[C@@H](Cc1ccccc1)C(=O)N[C@]1(C)CCCCCCC=CCCC[C@@](C)(C(=O)N[C@@H](CCC(N)=O)C(=O)N[C@@H](CC(N)=O)C(N)=O)NC(=O)[C@H](CC(C)C)NC(=O)[C@H](CC(C)C)NC(=O)[C@@H](CCCNC(=N)N)NC(=O)[C@H](Cc2c[nH]c3ccccc23)NC(=O)[C@H](CC(C)C)NC(=O)[C@H](CC(N)=O)NC1=O)[C@H](C)O`: the Potency was 23.5 µM (active).

Regarding `CNC(=O)[C@H](Cc1ccccc1)NC(=O)[C@H](CC(C)C)[C@H](CSc1cccs1)C(=O)NO`, the Potency was 9.35 µM (active).

For `COc1ccc2nc3cc(Cl)ccc3c(Nc3cc(CN4CCCC4)c(O)c(CN4CCCC4)c3)c2n1`, the Potency was 18.7 µM (active).

Take `CN(C)c1ccc(-c2nc3ncc(Cl)c(N4CCN(CC(=O)Nc5nccs5)CC4)c3[nH]2)cc1`: the “viability, % of control” value was 93.7%.

`N#Cc1c(N(CC(=O)O)CC(=O)O)sc(C(=O)O)c1CC(=O)O`: the Potency was 26.4 µM (active).

Regarding `NCC1CCC(C(=O)O)CC1` (stereo not given), the “viability, % of control” value was 108%.

For the compound `CCN(CC)CCCCNc1nc2cc(Cl)c(Cl)cc2nc1-c1ccc(-c2cccs2)s1`, the Potency is 7.43 µM (active).

With `C[C@H](CCC(=O)O)[C@H]1CC[C@H]2[C@H]3[C@@H](CC[C@]12C)[C@@]1(C)CC[C@@H](O)C[C@H]1C[C@@H]3O`, the “viability, % of control” value was 102%.

Consider `COC(=O)N1CCN(Cc2cccc(NC(=O)Nc3ccc(C)nc3)c2F)CC1`, for which the “viability, % of control” value is 106%.

For `NC1(C(=O)N[C@@H](CCO)c2ccc(Cl)cc2)CCN(c2ncnc3[nH]ccc23)CC1`, the Potency was 0.0833 µM (active).

As to `CN(C)CCN(Cc1ccc(Cl)cc1)c1ccccn1`, the Potency is 10.5 µM (active).

With `O=S(=O)(NCCNCC=Cc1ccc(Br)cc1)c1cccc2cnccc12`, the Potency is 14.8 µM (active).

For `COc1cc(CNC(=O)CCCCC=CC(C)C)ccc1O`, the Potency was 18.7 µM (active).

Turning to `CCCCn1c(=O)n(Cc2ccccc2F)c(=O)c2[nH]c(Cc3ccc(NC(C)=O)cc3)nc21`, the “viability, % of control” value was 76.2%.

As for `CCNC(=O)c1noc(-c2cc(C(C)C)c(O)cc2O)c1-c1ccc(CN2CCOCC2)cc1`, the Potency is 0.0418 µM (active).

Regarding `O=C(c1ccc(F)c(F)c1Nc1ccc(I)cc1F)N1CC(O)([C@H]2CCCCN2)C1`, the Potency was 14.8 µM (active).

Take `COc1cc(F)c(C(C)C)cc1-c1ccc(C(F)(F)F)cc1CN1C(=O)O[C@H](c2cc(C(F)(F)F)cc(C(F)(F)F)c2)[C@@H]1C`: the “viability, % of control” value is 101%.

`Clc1ccc(COC(Cn2ccnc2)c2ccc(Cl)cc2Cl)c(Cl)c1` (stereo not given): the Potency was 18.7 µM (active).

With `CC1=C(C(=O)Nc2cc3cn[nH]c3cc2F)C(c2ccc(C(F)(F)F)cc2)CC(=O)N1` (stereo not given), the “viability, % of control” value was 99.2%.
